Laboratory results as given in PubChem BioAssay (NCATS).
Results filed as inconclusive are left out. A call without a number means that no potency is given here. Activity calls are given as the source filed them. Unless noted, the call rests on the fitted dose curve; in most records, active means well fitted curve in the direction sought with a large enough effect; inconclusive means small, poorly fitted or top-dose-only effect, or another doubt; inactive means no such curve, though single readings can be large; an effect the other way counts as inactive or inconclusive.

How the values were obtained:
[1] = P-glycoprotein substrates identified in KB-8-5-11 adenocarcinoma cell line, qHTS therapeutic library screen (AID 1346987); settings: KB-8-5-11 (P-gp overexpressing) viability, CellTiter-Glo, 72 h; series mostly up to 44.5 µM; further: nearly all actives have a fitted effect of over 65% in size; further: potency means the concentration at half of the fitted maximal effect
Outline: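 Luminescence from CellTiter-Glo, read 5 min after addition, quantified survival of KB-8-5-11 (P-gp-overexpressing) cells exposed to compounds for 72 h. AC50 was derived from concentration-response curves.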

[2] = NS1 protein of Zika virus - qHTS assay to identify small molecule inhibitors in human HEK 293 cells (AID 1347053); settings: HEK293 ZIKV MR766 infection, NS1 TR-FRET, 24 h; series mostly up to 46.1 µM; further: nearly all actives have a fitted effect of over 55% in size
Outline: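 TR-FRET signal from two anti-ZIKV NS1 antibodies quantified NS1 in HEK 293 cells 24 h after MR766 infection at MOI = 0.5; compounds were added 1 h before virus. Uninfected cells and infected cells defined the NS1 normalization range.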

[3] = qHTS for Inhibitors of the Functional Ribonucleoprotein Complex (vRNP) of Lassa (LASV) Arenavirus: LASV Primary Screen - GLuc reporter signal (AID 1347082; calls by dose curve; tested in HEK293 reporter line; further: nearly all actives have a fitted effect of over 60% in size; further: potency means the concentration at half of the fitted maximal effect); settings: LASV minigenome vRNP, Gaussia luciferase reporter; series mostly up to 57.5 µM
[4] = qHTS for Inhibitors of the Functional Ribonucleoprotein Complex (vRNP) of Lassa (LASV) Arenavirus: Viability assay - alamar blue signal for LASV Primary Screen (AID 1347083; calls by dose curve; tested in HEK293 reporter line; further: nearly all actives have a fitted effect of over 80% in size; further: potency means the concentration at half of the fitted maximal effect); settings: cell viability, alamar blue fluorescence (LASV minigenome counter-screen); series mostly up to 57.5 µM
[5] = qHTS for Inhibitors of the Functional Ribonucleoprotein Complex (vRNP) of Lymphocytic Choriomeningitis Arenaviruses (LCMV): Viability assay - alamar blue signal for LCMV Primary Screen (AID 1347085; calls by dose curve; tested in HEK293 reporter line; further: nearly all actives have a fitted effect of over 80% in size; further: potency means the concentration at half of the fitted maximal effect); settings: alamar blue viability counter-screen, LCMV vRNP screen cells; series mostly up to 57.5 µM
[6] = target: Nucleoprotein (Lymphocytic choriomeningitis virus (strain Armstrong)) (UniProt P09992); experiment: qHTS for Inhibitors of the Functional Ribonucleoprotein Complex (vRNP) of Lymphocytic Choriomeningitis Arenaviruses (LCMV): LCMV Primary Screen - GLuc reporter signal (AID 1347086; calls by dose curve; further: nearly all actives have a fitted effect of over 70% in size; further: potency means the concentration at half of the fitted maximal effect); settings: LCMV minigenome vRNP cell assay, Gaussia luciferase reporter; series mostly up to 57.5 µM
Sequence of Nucleoprotein (Lymphocytic choriomeningitis virus (strain Armstrong)) (P09992 whole entry, looked up): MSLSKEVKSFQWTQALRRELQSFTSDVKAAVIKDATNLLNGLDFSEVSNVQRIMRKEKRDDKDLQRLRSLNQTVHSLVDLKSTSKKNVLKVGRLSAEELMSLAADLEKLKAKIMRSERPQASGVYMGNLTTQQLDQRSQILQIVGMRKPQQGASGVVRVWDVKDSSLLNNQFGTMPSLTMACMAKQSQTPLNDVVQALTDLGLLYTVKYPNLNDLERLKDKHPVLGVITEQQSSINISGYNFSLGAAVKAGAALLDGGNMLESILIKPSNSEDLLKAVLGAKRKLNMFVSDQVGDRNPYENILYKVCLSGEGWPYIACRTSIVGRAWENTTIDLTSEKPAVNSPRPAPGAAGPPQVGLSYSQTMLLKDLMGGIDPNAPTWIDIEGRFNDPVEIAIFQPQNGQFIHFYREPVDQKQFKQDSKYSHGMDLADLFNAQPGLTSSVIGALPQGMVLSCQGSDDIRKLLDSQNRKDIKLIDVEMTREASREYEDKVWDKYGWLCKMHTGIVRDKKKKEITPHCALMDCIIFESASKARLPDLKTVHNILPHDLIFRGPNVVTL

[7] = qHTS of pediatric cancer cell lines to identify multiple opportunities for drug repurposing: Primary screen for TC32 cells (AID 1347089); settings: TC32 Ewing sarcoma viability, CellTiter-Glo luminescence, 48 h; series mostly up to 45.8 µM; further: nearly all actives have a fitted effect of over 60% in size; further: potency means the concentration at half of the fitted maximal effect
Outline: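 In the primary qHTS, MIPE compounds were tested at 11 concentrations (0.78 nM to 46 µM) and NPC compounds at 8 (0.59 nM to 46 µM) on TC32 cells for 48 h. CellTiter-Glo luminescence gave viability.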

[8] = qHTS of pediatric cancer cell lines to identify multiple opportunities for drug repurposing: Primary screen for DAOY cells (AID 1347090); settings: DAOY medulloblastoma viability, CellTiter-Glo luminescence, 48 h; series mostly up to 46 µM; further: nearly all actives have a fitted effect of over 55% in size; further: potency means the concentration at half of the fitted maximal effect
Outline: (§1)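 Cell viability, CellTiter-Glo luminescence; 500-1,000 cells/well, 8- or 11-point titration, 48 h compound exposure at 37 degrees C, 5% CO2. Controls: DMSO neutral, bortezomib 2.3 µM final as positive.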

[9] = qHTS of pediatric cancer cell lines to identify multiple opportunities for drug repurposing: Primary screen for SJ-GBM2 cells (AID 1347091); settings: SJ-GBM2 viability, CellTiter-Glo luminescence, 48 h; series mostly up to 46 µM; further: potency means the concentration at half of the fitted maximal effect
Outline: as §1

[10] = qHTS of pediatric cancer cell lines to identify multiple opportunities for drug repurposing: Primary screen for A673 cells (AID 1347092); settings: A673 Ewing sarcoma viability, CellTiter-Glo ATP luminescence, 48 h; series mostly up to 46 µM; further: nearly all actives have a fitted effect of over 45% in size; further: potency means the concentration at half of the fitted maximal effect
Outline: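 48 h compound exposure, A673, 500-1,000 cells/well, 37 degrees C/5% CO2. MIPE: 11-point, 0.78 nM-46 µM; NPC: 8-point, 0.59 nM-46 µM (final). Readout CellTiter-Glo luminescence after 15 min RT.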

Which Potency [1] does the source give for C[C@H]([C@H](O)CCC(C)(C)O)[C@H]1CC[C@@]2(O)C3=CC(=O)[C@@H]4C[C@@H](O)[C@@H](O)C[C@]4(C)[C@@H]3CC[C@]12C here?
Its Potency is “inactive”.

And the Potency [2]?
Its Potency is “inactive”.

What about the Potency [3] of the same compound?
The Potency was “inactive”.

What about the Potency [4] of the same compound?
The Potency was “inactive”.

And the Potency [5]?
Its Potency is “inactive”.

What about the Potency [6] of the same compound?
The Potency was “inactive”.

What about the Potency [7] of the same compound?
The Potency was “inactive”.

And the Potency [8]?
The Potency was “inactive”.

And the Potency [9]?
Its Potency is “inactive”.

What about the Potency [10] of the same compound?
The Potency was “inactive”.

What does the source list for C[C@]12Cc3cn[nH]c3C[C@@H]1CC[C@@H]1[C@H]2CC[C@@]2(C)[C@H]1CC[C@]2(C)O?
Potency [1]: inactive; Potency [2]: inactive; Potency [3]: inactive; Potency [4]: inactive; Potency [5]: inactive; Potency [6]: inactive; Potency [7]: inactive; Potency [8]: inactive; Potency [10]: 14.8 µM (active)

Which Potency [1] does the source give for C[C@H]1CCCC=CC2C[C@H](O)C[C@@H]2[C@H](O)C=CC(=O)O1 (stereo partly drawn) here?
The Potency was 0.001 µM (active).

And the Potency [2]?
Its Potency is “inactive”.

And the Potency [3]?
Its Potency is 0.0273 µM (active).

What about the Potency [4] of the same compound?
The Potency was 0.0243 µM (active).

And the Potency [5]?
Its Potency is 0.0193 µM (active).

And the Potency [6]?
Its Potency is 0.0109 µM (active).

What about the Potency [7] of the same compound?
The Potency was 0.0131 µM (active).

And the Potency [9]?
The Potency was 0.001 µM (active).

For CC(=O)OCC1=C(C(=O)O)N2C(=O)[C@@H](N)[C@@H]2SC1, which Potency [1] is on record?
The Potency was “inactive”.

What about the Potency [2] of the same compound?
The Potency was “inactive”.

And the Potency [3]?
The Potency was “inactive”.

And the Potency [4]?
Its Potency is “inactive”.

What about the Potency [5] of the same compound?
The Potency was “inactive”.

And the Potency [6]?
Its Potency is “inactive”.

And the Potency [7]?
The Potency was “inactive”.

What about the Potency [8] of the same compound?
The Potency was “inactive”.

And the Potency [9]?
The Potency was 2.35 µM (active).

And the Potency [10]?
The Potency was 0.187 µM (active).

With O=C(N[C@@H](COc1ccc2[nH]c(=O)[nH]c2c1)c1ccccc1)c1cccn(Cc2ccc(F)c(F)c2)c1=O as the compound, how does the Potency [1] read?
The Potency was “inactive”.

And the Potency [3]?
The Potency was “inactive”.

What about the Potency [4] of the same compound?
The Potency was “inactive”.

What about the Potency [5] of the same compound?
Its Potency is “inactive”.

And the Potency [6]?
The Potency was “inactive”.

What about the Potency [7] of the same compound?
The Potency was “inactive”.

And the Potency [9]?
The Potency was 20.9 µM (active).

Which Potency [1] does the source give for N#C[C@H](O[C@@H]1O[C@H](CO[C@@H]2O[C@H](CO)[C@H](O)[C@H](O)[C@H]2O)[C@H](O)[C@H](O)[C@H]1O)c1ccccc1 here?
The Potency was 20.9 µM (active).

What about the Potency [3] of the same compound?
The Potency was 17.2 µM (active).

And the Potency [4]?
Its Potency is 19.3 µM (active).

And the Potency [5]?
The Potency was 38.5 µM (active).

And the Potency [6]?
Its Potency is 24.3 µM (active).

What about the Potency [7] of the same compound?
Its Potency is “inactive”.

What about the Potency [8] of the same compound?
Its Potency is 23.5 µM (active).

And the Potency [9]?
Its Potency is 26.4 µM (active).

And the Potency [10]?
The Potency was 29.6 µM (active).
